Assay results taken from PubChem BioAssay AID1159580 (chemical genetic matrix, 2015).
Screen size: about 5,500 compounds; about 2,000 (36%) were called active. Another 18% or so got no clear call; they are omitted. This is one part of the list. Unmarked numbers belong to inactive results. No stated cut-off is given here; in the data, active means normalized growth mostly below about 0.91 (no sharp cut-off); inconclusive means no clear call, values can overlap the other calls; inactive means mostly above about 0.92.

Assay: chemical genetic growth profiling, strain panel (AID 1159580);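 further: tested at 20 µM; growth read once vehicle control cultures reached saturation at 30 °C; 1 = growth at the plate median or of vehicle wells; lower values mean less growth of the strain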
Settings: S. cerevisiae deletion strains, growth OD

For `Cc1ccc(C)c(OCCCC(C)(C)C(=O)O)c1`, which normalized growth (locus YJR066W, strain TOR1, active compounds read low) is on record?
The normalized growth was 0.834.

What about the normalized growth (locus YJR075W, strain HOC1, active compounds read low) of the same compound?
The normalized growth was 0.937.

What about the normalized growth (locus YKL009W, strain mrt4, active compounds read low) of the same compound?
Its normalized growth is 0.437 (active).

What about the normalized growth (locus YKL068W, active compounds read low) of the same compound?
Its normalized growth is 0.923 (active).

And the normalized growth (locus YKL085W, strain MDH1 (second series), active compounds read low)?
The normalized growth was 0.492 (active).

What about the normalized growth (locus YKL085W, strain MDH1, active compounds read low) of the same compound?
The normalized growth was 0.492 (active).

What about the normalized growth (locus YKL160W, strain elf1, active compounds read low) of the same compound?
Its normalized growth is 0.968.

What about the normalized growth (locus YKL190W, strain CNB1, active compounds read low) of the same compound?
Its normalized growth is 0.962.

And the normalized growth (locus YKR001C, strain vps1, active compounds read low)?
Its normalized growth is 0.644 (active).

What about the normalized growth (locus YKR026C, strain gcn3, active compounds read low) of the same compound?
Its normalized growth is 0.976.

What about the normalized growth (locus YKR091W, strain srl3, active compounds read low) of the same compound?
Its normalized growth is 0.979.

What about the normalized growth (locus YLL001W, strain dnm1, active compounds read low) of the same compound?
The normalized growth was 0.975.

And the normalized growth (locus YLL026W, active compounds read low)?
Its normalized growth is 0.976.

And the normalized growth (locus YLL041C, strain sdh2, active compounds read low)?
The normalized growth was 0.98.

What about the normalized growth (locus YLR027C, strain aat2, active compounds read low) of the same compound?
Its normalized growth is 0.969.

What about the normalized growth (locus YLR039C, strain RIC1, active compounds read low) of the same compound?
The normalized growth was 0.469 (active).

What about the normalized growth (locus YLR058C, strain SHM2, active compounds read low) of the same compound?
The normalized growth was 0.956.

And the normalized growth (locus YLR102C, strain apc9, active compounds read low)?
The normalized growth was 0.949.

What about the normalized growth (locus YLR113W, strain HOG1, active compounds read low) of the same compound?
Its normalized growth is 0.752 (active).

And the normalized growth (locus YLR221C, strain rsa3, active compounds read low)?
Its normalized growth is 0.959.

And the normalized growth (locus YLR258W, strain gsy2, active compounds read low)?
The normalized growth was 0.942.

What about the normalized growth (locus YLR262C, strain YPT6 (second series), active compounds read low) of the same compound?
The normalized growth was 0.706 (active).

What about the normalized growth (locus YLR262C, strain YPT6, active compounds read low) of the same compound?
Its normalized growth is 0.509 (active).

What about the normalized growth (locus YLR268W, strain sec22, active compounds read low) of the same compound?
The normalized growth was 0.845 (active).

What about the normalized growth (locus YLR320W, strain mms22, active compounds read low) of the same compound?
Its normalized growth is 0.919.

And the normalized growth (locus YLR330W, strain CHS5, active compounds read low)?
Its normalized growth is 0.932.

What about the normalized growth (locus YLR342W, strain FKS1 (second series), active compounds read low) of the same compound?
The normalized growth was 0.751 (active).

What about the normalized growth (locus YLR342W, strain FKS1, active compounds read low) of the same compound?
The normalized growth was 0.965.

And the normalized growth (locus YLR357W, strain rsc2, active compounds read low)?
Its normalized growth is 1.1.

What about the normalized growth (locus YLR370C, strain arc18, active compounds read low) of the same compound?
Its normalized growth is 0.948.

What about the normalized growth (locus YLR371W, strain rom2, active compounds read low) of the same compound?
Its normalized growth is 0.942.

What about the normalized growth (locus YLR384C, strain iki3, active compounds read low) of the same compound?
Its normalized growth is 0.987.

What about the normalized growth (locus YLR418C, strain cdc73, active compounds read low) of the same compound?
Its normalized growth is 0.824 (active).

And the normalized growth (locus YML016C, strain PPZ1, active compounds read low)?
The normalized growth was 0.951.

And the normalized growth (locus YML032C, strain rad52, active compounds read low)?
The normalized growth was 0.847 (active).

What about the normalized growth (locus YML120C, strain ndi1, active compounds read low) of the same compound?
The normalized growth was 0.942.

What about the normalized growth (locus YML124C, strain tub3, active compounds read low) of the same compound?
Its normalized growth is 0.934.

What about the normalized growth (locus YMR058W, strain fet3, active compounds read low) of the same compound?
Its normalized growth is 0.963.

What about the normalized growth (locus YMR078C, strain ctf18, active compounds read low) of the same compound?
Its normalized growth is 0.918.

What about the normalized growth (locus YMR125W, strain sto1, active compounds read low) of the same compound?
The normalized growth was 1.03.

And the normalized growth (locus YMR129W, active compounds read low)?
Its normalized growth is 0.983.

And the normalized growth (locus YMR205C, strain PFK2, active compounds read low)?
The normalized growth was 0.986.

What about the normalized growth (locus YMR223W, strain ubp8, active compounds read low) of the same compound?
Its normalized growth is 0.865 (active).

What about the normalized growth (locus YMR231W, strain pep5, active compounds read low) of the same compound?
Its normalized growth is 0.964.

And the normalized growth (locus YMR307W, strain GAS1, active compounds read low)?
The normalized growth was 0.481 (active).

What about the normalized growth (locus YNL067W, strain RPL9B, active compounds read low) of the same compound?
Its normalized growth is 0.956.

What about the normalized growth (locus YNL071W, strain lat1, active compounds read low) of the same compound?
Its normalized growth is 0.945.

What about the normalized growth (locus YNL183C, strain NPR1, active compounds read low) of the same compound?
Its normalized growth is 0.843.

And the normalized growth (locus YNL209W, strain ssb2, active compounds read low)?
Its normalized growth is 0.99.

What about the normalized growth (locus YNL233W, strain BNI4, active compounds read low) of the same compound?
Its normalized growth is 0.935.

And the normalized growth (locus YNL248C, strain rpa49, active compounds read low)?
The normalized growth was 1.02.

What about the normalized growth (locus YNL250W, strain rad50, active compounds read low) of the same compound?
Its normalized growth is 0.578 (active).

What about the normalized growth (locus YNL271C, strain bni1, active compounds read low) of the same compound?
The normalized growth was 0.452 (active).

And the normalized growth (locus YNL298W, strain CLA4, active compounds read low)?
The normalized growth was 0.202 (active).

What about the normalized growth (locus YNL307C, strain MCK1, active compounds read low) of the same compound?
Its normalized growth is 0.649 (active).

What about the normalized growth (locus YNL322C, strain KRE1 (second series), active compounds read low) of the same compound?
The normalized growth was 0.992.

What about the normalized growth (locus YNR049C, strain mso1, active compounds read low) of the same compound?
The normalized growth was 0.982.

And the normalized growth (locus YNR052C, strain pop2, active compounds read low)?
The normalized growth was 0.775 (active).

What about the normalized growth (locus YOL012C, strain htz1) of the same compound?
The normalized growth was 0.759.

What about the normalized growth (locus YOL147C, strain pex11, active compounds read low) of the same compound?
Its normalized growth is 0.908 (active).

What about the normalized growth (locus YOR001W, strain rrp6, active compounds read low) of the same compound?
The normalized growth was 0.953.

What about the normalized growth (locus YOR061W, strain CKA2, active compounds read low) of the same compound?
The normalized growth was 0.926.

What about the normalized growth (locus YOR069W, strain VPS5, active compounds read low) of the same compound?
The normalized growth was 0.971.

And the normalized growth (locus YOR070C, strain gyp1, active compounds read low)?
The normalized growth was 0.973.

And the normalized growth (locus YOR080W, strain dia2, active compounds read low)?
The normalized growth was 1.01.

What about the normalized growth (locus YOR083W, strain WHI5, active compounds read low) of the same compound?
Its normalized growth is 0.982.

And the normalized growth (locus YOR106W, strain vam3, active compounds read low)?
The normalized growth was 0.959.

And the normalized growth (locus YOR136W, strain idh2, active compounds read low)?
Its normalized growth is 0.989.

And the normalized growth (locus YOR144C, strain elg1, active compounds read low)?
Its normalized growth is 0.907 (active).

What about the normalized growth (locus YOR184W, strain ser1, active compounds read low) of the same compound?
Its normalized growth is 0.675 (active).

What about the normalized growth (locus YOR231W, strain MKK1, active compounds read low) of the same compound?
The normalized growth was 0.803 (active).

What about the normalized growth (locus YOR265W, strain rbl2, active compounds read low) of the same compound?
The normalized growth was 1.

What about the normalized growth (locus YOR270C, strain vph1, active compounds read low) of the same compound?
The normalized growth was 0.961.

And the normalized growth (locus YOR290C, strain snf2, active compounds read low)?
Its normalized growth is 0.906.

What about the normalized growth (locus YOR316C, strain cot1, active compounds read low) of the same compound?
Its normalized growth is 0.939.

What about the normalized growth (locus YPL051W, strain arl3, active compounds read low) of the same compound?
The normalized growth was 0.923.

What about the normalized growth (locus YPL055C, strain LGE1, active compounds read low) of the same compound?
The normalized growth was 0.925.

What about the normalized growth (locus YPL078C, strain atp4, active compounds read low) of the same compound?
The normalized growth was 0.975.

And the normalized growth (locus YPL106C, strain sse1, active compounds read low)?
The normalized growth was 1.15.

And the normalized growth (locus YPL240C, strain hsp82, active compounds read low)?
Its normalized growth is 0.977.

And the normalized growth (locus YPL241C, strain CIN2, active compounds read low)?
Its normalized growth is 0.948.

And the normalized growth (locus YPL256C, strain CLN2, active compounds read low)?
Its normalized growth is 0.825 (active).

What about the normalized growth (locus YPR119W, strain clb2, active compounds read low) of the same compound?
The normalized growth was 0.93 (active).

And the normalized growth (locus YPR141C, strain kar3, active compounds read low)?
Its normalized growth is 0.817 (active).

And the normalized growth (locus YPR163C, strain tif3, active compounds read low)?
The normalized growth was 0.857 (active).

And the normalized growth (locus YPR167C, strain met16, active compounds read low)?
The normalized growth was 0.914 (active).

What about the normalized growth (strain wtn01, active compounds read low) of the same compound?
The normalized growth was 0.877 (active).
